Measured values published in the supplement of paper PMC3334620.
Whole data set: some 33,000 sequences, median “E-score (-0.5 to 0.5)” near -0.054, cut for the highest 2% near 0.35. What follows is part of a selection rich in the highest values, with near analogues and random picks from the rest.

target: T1, Stb5 (UniProt P38699); assay: PBM E-score (8-mer binding enrichment) (E-score (-0.5 to 0.5)); higher = stronger / more preferred TF binding; settings: protein concentration: 200 nM; construct: GST-full length
T1 sequence: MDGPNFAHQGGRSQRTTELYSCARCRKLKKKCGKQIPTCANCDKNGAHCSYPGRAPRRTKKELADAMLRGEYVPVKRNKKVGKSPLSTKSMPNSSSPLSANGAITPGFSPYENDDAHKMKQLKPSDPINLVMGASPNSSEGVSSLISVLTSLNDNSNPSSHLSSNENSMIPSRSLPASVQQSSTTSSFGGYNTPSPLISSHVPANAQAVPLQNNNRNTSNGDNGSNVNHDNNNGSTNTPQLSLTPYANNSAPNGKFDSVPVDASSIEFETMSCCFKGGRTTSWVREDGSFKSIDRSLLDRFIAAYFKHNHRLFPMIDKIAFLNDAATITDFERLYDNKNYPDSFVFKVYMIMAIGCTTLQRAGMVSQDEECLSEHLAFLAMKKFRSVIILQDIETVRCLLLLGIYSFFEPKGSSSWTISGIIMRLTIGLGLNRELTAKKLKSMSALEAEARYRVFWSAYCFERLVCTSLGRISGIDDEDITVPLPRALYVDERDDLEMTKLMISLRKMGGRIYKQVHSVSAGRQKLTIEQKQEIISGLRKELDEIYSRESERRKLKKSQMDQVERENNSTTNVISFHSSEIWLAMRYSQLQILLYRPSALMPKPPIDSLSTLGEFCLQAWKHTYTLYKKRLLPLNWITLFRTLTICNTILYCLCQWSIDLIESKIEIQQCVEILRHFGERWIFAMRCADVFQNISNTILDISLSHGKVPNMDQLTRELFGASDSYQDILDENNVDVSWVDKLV
Method: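 Universal 'all 10-mer' protein binding microarrays (Agilent AMADID 015681) probed with GST-tagged S. cerevisiae TFs (full-length or DBD) made by in vitro transcription/translation (PURExpress), about 100-200 nM. Bound TF was detected with fluorescent anti-GST. Each ungapped 8-mer (which stands for itself and its reverse complement) is scored by the PBM enrichment score (E-score), a modified Wilcoxon-Mann-Whitney statistic from -0.5 to +0.5, computed with the Universal PBM Analysis Suite. Scale: above 0.35 generally sequence-specific binding.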

Row | Sequence | PBM E-score
1 | TCCACCAA | -0.103
2 | CGCAGAGC | -0.0211
3 | CTACCGAA | 0.0544
4 | ACCAGACA | -0.0752
5 | GGCCGCTA | 0.299
6 | CCGCCAGC | 0.356
7 | ACGCCGCG | 0.361
8 | AGGTCGGC | 0.293
9 | CAGCGGCA | 0.198
10 | CCACCGGC | 0.322
11 | AGTGAAGA | -0.155
12 | ATCCCGAC | 0.39
13 | AAGGTCCG | 0.442
14 | CACACTAG | -0.189
15 | AAGCGGAG | 0.252
16 | ATTACCCC | 0.362
17 | ATCGCCGA | 0.387
18 | ATCTTTTA | 0.034
19 | AACGCCAT | -0.106
20 | CCTGACTC | -0.153
21 | GGGGCCGA | 0.158
22 | CGGTCTCC | 0.195
23 | ACCCCCCG | 0.204
24 | CTAAAGGA | 0.0339
25 | GCGCCAGC | 0.112
26 | AGGTATTA | 0.212

Row | Sequence | PBM E-score
27 | AAGTACCA | -0.0936
28 | ATCGGACA | 0.332
29 | AACTCTAG | -0.33
30 | TCGCTAGA | -0.243
31 | CAAGTCCG | 0.356
32 | TGGAGACA | -0.254
33 | CGACCGCC | 0.255
34 | CATCGACG | 0.0157
35 | GAAAACCC | 0.278
36 | GGCGGTAC | 0.361
37 | AACACCGT | 0.472
38 | CGTCGGAA | 0.24
39 | CCCATGGG | -0.194
40 | CGGGCCTC | 0.108
41 | AACGTCCG | 0.375
42 | AAATGCTA | -0.223
43 | ATTGCCGA | 0.318
44 | ACGAGAAT | 0.00633
45 | CGGCGGCA | 0.411
46 | CCCCCCCA | -0.263
47 | ACGGGGTC | 0.362
48 | ACCCCCGT | 0.365
49 | GGGGAGTA | 0.0545
50 | AGGTCGGA | 0.326
51 | AAATACTG | -0.0876
52 | ATGGCGAG | -0.242

Row | Sequence | PBM E-score
53 | AAGAATAA | 0.0987
54 | AGACCCAG | -0.291
55 | ACTATCCA | 0.0766
56 | CGGTGTGC | 0.219
57 | AACCCGTG | -0.0372
58 | GAGTCCGA | 0.286
59 | AGTCTCAT | -0.154
60 | CGAGCGGC | 0.318
61 | AATGCCCC | 0.128
62 | CCCGCGGA | 0.322
63 | AATCACCA | -0.0307
64 | CCCGACAA | 0.328
65 | CGCCCCGA | 0.328
66 | ACCCCGGA | 0.308
67 | AGCGGAAC | 0.295
68 | AGAGAACC | -0.125
69 | CCAAGAGG | -0.138
70 | CGGCAGGA | 0.134
71 | AACTCCAT | 0.144
72 | CATAGAAG | -0.126
73 | GGTGTTAC | 0.4
74 | CAACAATG | -0.0552
75 | TACTCCGA | 0.234
76 | TGGCGCCA | 0.0517
77 | ACGTTGTA | -0.0486
78 | CGCGATCC | 0.0632

Row | Sequence | PBM E-score
79 | CCCGTTTA | 0.188
80 | ACCGCTGA | 0.255
81 | CATCCCCG | 0.264
82 | CCAGAGGG | -0.0691
83 | TCACTCGA | -0.204
84 | ACCCTTTG | 0.0498
85 | CGGGTTTC | 0.273
86 | AGGAGTCA | -0.194
87 | AAGATACG | -0.0742
88 | GTCGGCAA | 0.276
89 | GACTTCCA | -0.177
90 | ATCTGGCC | 0.0703
91 | ATTCCGTC | 0.141
92 | AGCGGCAC | 0.355
93 | ACGGGGAC | 0.241
94 | ATGACCGA | 0.31
95 | ACGGTGTA | 0.348
96 | ACCGGGCA | 0.276
97 | CCCACCGC | 0.221
98 | ATAGAATA | -0.0414
99 | CCTGGTCG | 0.0613
100 | AGAATGGG | -0.212
101 | CCTTCCCG | -0.125
102 | ATCGGTCC | 0.396
103 | GCAACTTA | -0.0671
104 | ATTCCTTC | -0.0881

Row | Sequence | PBM E-score
105 | CGGAAGTC | 0.204
106 | AGGCCGAC | 0.406
107 | CGGCGCCG | 0.309
108 | ATAACTCC | 0.429
109 | ATCGCCGG | 0.368
110 | ATCGCCTC | -0.271
111 | TGTGTTAA | -0.145
112 | AATCCCGC | 0.398
113 | GGGGGAAA | 0.165
114 | ACGAGGCA | -0.206
115 | ATCGCCTG | -0.215
116 | AGGTCCGC | 0.425
117 | AATACCCT | -0.00882
118 | CGCCGATA | 0.36
119 | GACCAAAC | -0.0734
120 | CGCCCCGC | 0.325
121 | CTGCTGGC | -0.124
122 | AATAGAAT | -0.187
123 | ATTATACC | 0.362
124 | CCTGCTGA | -0.216
125 | GACCCCGA | 0.377
126 | CTCCGAGC | 0.102
127 | AGAGCAGA | -0.138
128 | AACACCGA | 0.479
129 | CATATCAC | 0.0389
130 | GAAAGGCA | 0.126

Row | Sequence | PBM E-score
131 | AATCACCG | 0.441
132 | AATTACCG | 0.395
133 | AACGGACA | 0.298
134 | CCCCTCAC | -0.231
135 | GAGCAATA | -0.118
136 | CAAAGTAG | -0.164
137 | AGTTCCGA | 0.374
138 | ATACCAGA | -0.177
139 | AATACCGT | 0.438
140 | CCCCGGTA | 0.298
141 | AGTCGGTC | 0.259
142 | ACGCCGAT | 0.35
143 | AGGGGCTA | -0.0747
144 | CAAGACCG | 0.312
145 | CCCCGCCC | 0.43
146 | AGTCGGTG | 0.385
147 | CGCTGTTA | 0.445
148 | ACCTTCAA | -0.0982
149 | AGACCAGA | -0.27
150 | AACTGTGA | -0.19
151 | AGCGGTAG | 0.204
152 | GGCCGCCC | 0.253
153 | AAGTTCCT | -0.098
154 | GAAACCCA | 0.0284
155 | GGGTCTCA | 0.00241
156 | AGACCAGG | -0.149

Row | Sequence | PBM E-score
157 | AGCGGCCT | 0.377
158 | CACAACGG | 0.166
159 | AGTCCGCC | 0.42
160 | CGAGGCTA | -0.0771
161 | ACAATTCG | -0.00889
162 | ACCCACTA | 0.0277
163 | TCGCCCCA | -0.317
164 | AGCCGGCA | 0.256
165 | ACGGGCCA | 0.169
166 | GAGATACC | 0.168
167 | CCATAACG | -0.0562
168 | CAACCCCC | 0.14
169 | AGGAGCTA | -0.0145
170 | GTACCGAC | 0.382
171 | GTCCTCAA | -0.137
172 | TAGCCGGA | 0.279
173 | CCGGCGGA | 0.385
174 | AAGCCCGA | 0.43
175 | ATATTCTG | 0.0727
176 | CCTATCAG | -0.131
